# According to PubChem BioAssay (NCI):
# About 79,000 compounds went through this panel and 15% of them were active in at least one assay; those are over-represented in the sample as a whole. A number with no mark means an inactive call. Active and inactive are the calls of the source. No stated cut-off is given here; in the data, active means growth inhibition above about 70%; inactive means the rest. Where a SMILES comes first, the peptide text is derived from it. Bridges are numbered along the chain shown (N, C = ends). Roman numbers before positions name the chains, in order.
# What was measured:
# [1] = NCI Yeast Anticancer Drug Screen. Data for the rad50 strain (AID 155);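 further: 0% = growth of vehicle-only cultures of the same strain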; settings: S. cerevisiae rad50 strain growth inhibition; at 50.0 µM; active compounds read high
# Summary of the method: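 Growth of the mutant yeast was measured after compound exposure and referenced to vehicle-treated cultures.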
# [2] = NCI Yeast Anticancer Drug Screen. Data for the mec2-1 strain (AID 157); settings: S. cerevisiae mec2-1 strain, at 50.0 µM, active compounds read high
# Summary of the method: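 Mutant yeast (mec2-1) grown with compound; growth inhibition relative to vehicle control reported.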
# [3] = NCI Yeast Anticancer Drug Screen. Data for the sgs1 mgt1 strain (AID 161);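 further: 0% = growth of cultures given vehicle only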; settings: S. cerevisiae sgs1 mgt1 strain, at 50.0 µM, active compounds read high
# Summary of the method: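 Percent growth inhibition was derived by comparing compound-exposed mutant yeast with vehicle-exposed cultures. The strain carries alterations in DNA damage repair.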
# [4] = NCI Yeast Anticancer Drug Screen. Data for the cln2 rad14 strain (AID 165);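 further: 0% = growth equal to vehicle treated cultures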; settings: S. cerevisiae cln2 rad14 strain, at 50.0 µM, active compounds read high
# Summary of the method: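 Readout is yeast growth inhibition versus vehicle-treated controls, using a strain with cln2 and rad14 alterations exposed to compound.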
# [5] = NCI Yeast Anticancer Drug Screen. Data for the bub3 strain (AID 167); settings: S. cerevisiae bub3 mutant strain, at 50.0 µM, active compounds read high
# Summary of the method: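 Whole-cell yeast assay. The mutant strain was incubated with compounds, and growth inhibition was determined by comparison with vehicle-treated cells.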
# [6] = NCI Yeast Anticancer Drug Screen. Data for the mlh1 rad18 strain (AID 175); settings: S. cerevisiae mlh1 rad18 strain growth inhibition; at 50.0 µM; active compounds read high
# Summary of the method: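 Genetically defined yeast (DNA repair-deficient) exposed to compounds; growth inhibition determined relative to vehicle.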
Compound,growth inhibition [1],growth inhibition [2],growth inhibition [3],growth inhibition [4],growth inhibition [5],growth inhibition [6]
CCO/C=C1/C(=O)N(C)c2c1c(=O)n(C)c(=O)n2C,-46.9%,-0.25%,-4.05%,-14.3%,-18.1%,-5.15%
CCC(CC)(C(=O)O)C(=O)O,34.1%,9.3%,-3.35%,-33.2%,12.7%,5.8%
O=[N+]([O-])c1cc(/C=N/NS(=O)(=O)c2ccc(F)cc2)c(O)c([N+](=O)[O-])c1,10.2%,-11.2%,-14.6%,3.65%,0.35%,9%
CC(C)CC(NC(=O)C(N)CSSCC(N)C(=O)NC(CC(C)C)C(=O)O)C(=O)O (stereo not drawn) (I: H-Cys-Leu-OH / II: H-Cys-Leu-OH; disulfide I:1-II:1; configuration not given here),-10.6%,-6.85%,-9.8%,-23.1%,-1.25%,-6.9%
O=C(Nc1ccc(Cl)cc1)Nc1nnc(-c2cc([N+](=O)[O-])cc([N+](=O)[O-])c2)o1,-2.1%,20.8%,28.8%,-13.3%,-32.6%,-2.25%
Cn1c2ccccc2c2nc3ccccc3c(Cl)c21,-43.5%,-12.8%,-49.9%,-12.9%,-39.9%,-31.9%
COc1cc(C(=O)CC(=O)Cc2ccc3ccccc3n2)cc(OC)c1OC,2.75%,1.3%,0.9%,-15.7%,2.05%,38.2%
CC1(C)OC2COC(c3[nH]nc(C(N)=O)c3C(=O)N=[N+]=[N-])C2O1 (stereo unspecified),-11.3%,-1.35%,-12.1%,4.35%,7.85%,-9.95%
c1ccc2c(c1)C(=Nc1ccc(N=C3c4ccccc4-c4ccccc43)cc1)c1ccccc1-2,1.8%,-0.55%,-5.7%,-1%,-27.4%,-20.6%
COC1=C(OC)C(=O)C(Sc2ccc3ccccc3c2)=C(Cl)C1=O,95.2% (active),94.2% (active),93.8% (active),94.4% (active),91.7% (active),91.1% (active)
O=c1cc(-c2ccccc2)c2cc3c(=O)ccoc3cc2o1,12.8%,27.1%,12%,14.9%,-1.55%,0.95%
O=C(O)c1c2c(nc3ccccc13)CCC2,2.55%,-9.75%,6.35%,-14.5%,12.2%,-8.4%
O=C1NC(=O)C(c2ccc(C(=O)O)cc2)N1 (stereo unspecified),-12.8%,-10%,0.05%,8.45%,-5.5%,-2.25%
CC1CC(O)CC(C)(C)C1.CC1CC(O)CC(C)(C)C1.CC1CC(O)CC(C)(C)C1.CC1CC(O)CC(C)(C)C1.[Ti] (stereo unspecified),13.9%,-4.65%,23.2%,15.1%,32.5%,31.9%
O=C1c2ccccc2-c2nc(-c3cccnc3)cc3c2c1nc1ccccc13,32.7%,24.4%,34.4%,23%,24.7%,39%
CC(C)(Cc1ccc([N+](=O)[O-])cc1)[N+](=O)[O-],7.95%,11.3%,4.3%,-7.55%,12.4%,-0.05%
Cc1ccc(S(=O)(=O)C(c2ccccc2)C(Br)C(=O)c2ccccc2)cc1 (stereo unspecified),-0.25%,0.35%,18.2%,7.3%,1.55%,-8.4%
CC(=O)c1cc2c(cc1C)CCCC2(C)C,0.95%,-3.8%,-2.4%,-1.5%,4.4%,1.35%
CC1NC(=O)C(C)C(c2ccccc2)N(N=O)C1c1ccccc1 (stereo unspecified),-10.7%,7.8%,14.6%,0.05%,-25.6%,11%
COc1ccccc1/C=N/Nc1ccc([N+](=O)[O-])cc1[N+](=O)[O-],6.45%,5.15%,3.35%,-16.6%,16.8%,18.8%
O=S(NOCc1ccccc1)c1ccccc1 (stereo unspecified),13.3%,24.2%,3.95%,-31.8%,-6%,9.75%

Compound,growth inhibition [1],growth inhibition [2],growth inhibition [3],growth inhibition [4],growth inhibition [5],growth inhibition [6]
COc1ccc(-c2cc(-c3ccccc3)n(C3OC(COC(C)=O)C(OC(C)=O)C(OC(C)=O)C3OC(C)=O)c(=S)c2C#N)cc1 (stereo unspecified),5%,-11.8%,-8.6%,-25.4%,26.5%,-5.2%
O=C1NC(=O)c2ccc(Br)c3cccc1c23,17.9%,18.9%,16.1%,21.6%,19.9%,1.75%
O=C(O)CSc1ccc2c3c(cccc13)C(=O)c1ccccc1-2,-9.9%,27.4%,7.95%,26%,56.8%,3.1%
COc1ccc(NC(=O)Oc2ccccc2C(N)=O)c(Cl)c1,-2.05%,10.8%,3.65%,4.6%,18.4%,9.75%
C=CCOC(=O)CC(=C)C(=O)OCC=C,8.5%,26.4%,-8.95%,-4.7%,-5.65%,-3.55%
CCOc1nc2ccc(N)cc2s1,19.6%,-9.55%,3.25%,-31.9%,11.4%,-12.3%
O=C(O)/C=C/c1ccc(O)c(O)c1,18.3%,-7.15%,0.5%,9.9%,7.25%,7.65%
CCCCCCCN(CCCCCCC)CC(O)c1cc2ccccc2c2cc(Br)ccc12 (stereo unspecified),-52.9%,-33%,-41%,-25%,-69.1%,-109%
CC(=O)OCC1OC(n2c(-c3ccc(Cl)cc3)cc(-c3ccccc3)c(C#N)c2=S)C(OC(C)=O)C(OC(C)=O)C1OC(C)=O (stereo unspecified),20.6%,-9.25%,6.5%,2.8%,17.8%,14.2%
NCCSCCC(=O)O,-0.25%,-12.1%,-36.9%,7.3%,-28.4%,-22.6%
CCOc1ccc(C(=O)OC(C)C)cc1,26.5%,4.15%,1.9%,2.7%,-2.45%,6.15%
N#CC(c1cccs1)C1CCCCC1 (stereo unspecified),9.4%,-0.5%,2.05%,-11.8%,2.65%,-1.3%
CCCCCCCc1cc(=O)[nH]c(=S)[nH]1,4.05%,-4.9%,0.5%,-10.8%,11.3%,-5.4%
CS(=O)(=O)OCCN1C(=O)CNC1=O,4.6%,8.35%,-9.45%,-27.8%,9.55%,-2.7%
CCOP(=O)(OCC)C(NC(=O)C(C(F)(F)F)C(F)(F)F)c1ccccc1 (stereo unspecified),7.85%,16.2%,0.05%,24.4%,34.1%,-14.1%
Clc1ccc(-c2nnc(-c3ccncc3)o2)c(Cl)c1,18.1%,-4.5%,17.9%,-1.6%,27.2%,15.6%
O=C1OCC(c2ccccc2)(c2ccccc2)C(=O)N1O,18.4%,-2.1%,3.95%,13.2%,5.65%,16.5%
COc1cccc(NC(=O)CC(=O)N/N=C/c2ccc(N(CCC#N)CCC#N)c(I)c2)c1,29.6%,8.95%,7.7%,9.55%,-5.55%,28.7%
CC1CN(C(=S)Nc2cccc3ccccc23)CC(C)O1 (stereo unspecified),19.4%,36.5%,44.9%,22%,44.8%,7.8%
O=C1c2ccccc2C(c2ccccc2)C1c1ccccc1 (stereo unspecified),22.8%,15.9%,17.6%,-16.6%,20.6%,0.8%
